This assay addresses Glycogen synthase kinase-3 beta (Homo sapiens) (UniProt P49841). Briefly: GSK3beta kinase inhibitors, dose response, biochemical, microfluidics, dry powder samples, set 2 (AID 623989).

Molecules are shown by their SMILES. Entries with a potency or affinity are not part of this list. Inconclusive results are not listed. Calls of active or inactive are those of the source.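 The calls were made as follows: active = curve fit gives half-maximal inhibition potency at or below twice the top tested dose in every run; inconclusive = runs disagree, flat partial inhibition, or poor curve fit; inactive = inactive in every run, flat, reversed or weak.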

Sequence of Glycogen synthase kinase-3 beta (Homo sapiens) (P49841 whole entry, looked up): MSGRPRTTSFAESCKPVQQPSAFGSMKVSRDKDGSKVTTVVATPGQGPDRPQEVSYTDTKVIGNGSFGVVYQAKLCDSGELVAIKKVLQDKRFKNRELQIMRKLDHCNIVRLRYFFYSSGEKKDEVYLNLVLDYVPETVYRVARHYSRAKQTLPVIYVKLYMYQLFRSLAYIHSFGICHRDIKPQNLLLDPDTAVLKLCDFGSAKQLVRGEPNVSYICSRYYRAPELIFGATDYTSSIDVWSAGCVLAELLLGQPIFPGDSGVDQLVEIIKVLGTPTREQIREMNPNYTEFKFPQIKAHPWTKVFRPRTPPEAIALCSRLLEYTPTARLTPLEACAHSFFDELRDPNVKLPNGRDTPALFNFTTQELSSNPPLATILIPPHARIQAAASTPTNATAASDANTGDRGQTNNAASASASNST

As for `COc1cc(C(=O)N2CCN(c3ccccn3)CC2)cc(OC)c1OC`, the compound was classed as inactive.

These data come from PubChem BioAssay AID623989 (Broad Institute, 2012).
